The results in this text go back to PubChem BioAssay (NCI).

Where “and” joins values, the source holds several entries; their conditions need not be identical. Identical values can stand only once. This is part of a sample that, as a whole, favours compounds with a hit. Of some 83,000 tested, about 20% had one in any assay.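 Cells were grown in 96-well plates and exposed to the test compound at a single concentration for 48 hours; results are reported as percent growth, with values below 10 considered active.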 Calls of active or inactive are those of the source.

Some test systems named below: NCI-H23 lung; NCI-H226 lung; NCI-H322M lung; HOP-62 NSCLC; NCI-H460 lung; HOP-92 NSCLC; NCI-H522 lung; A549/ATCC NSCLC; 786-0 renal; COLO 205 colon.
Assay in all cases: NCI-60 one-dose screen, 48 h (100 = growth as untreated, 0 = no growth, -100 = all killed)
What all share (conditions): 10 µM unless noted

For `Cc1c(C)c(N)c(C)c(C)c1N`, the growth in the assay with NCI-H23 lung was 79.2% (inactive); in the assay with NCI-H226 lung, 98.5% (inactive); in the assay with NCI-H322M lung, 87.6% (inactive); in the assay with HOP-62 NSCLC, 90.6% (inactive); in the assay on NCI-H460 lung, 39.8% (inactive); in the assay on HOP-92 NSCLC, 97.5% (inactive). The growth was 40.8% (inactive) in the assay with NCI-H522 lung, 79.6% (inactive) in the assay with A549/ATCC NSCLC, 107% (inactive) in the assay with 786-0 renal and 91.9% (inactive) in the assay on COLO 205 colon.
For the molecule `CC[C@H](C)[C@H](NC(=O)CN(C)C)C(=O)N(C)[C@H](C[C@@H](OC(C)=O)c1nc(C(=O)NC23C4C5C2C2C3C4C52C(=O)OC)cs1)C(C)C` (some centres undefined), the growth with NCI-H23 lung was 21.3% (inactive); in the assay on NCI-H226 lung, 31.7% (inactive); in the assay with NCI-H322M lung, 42.2% (inactive); in the assay on HOP-62 NSCLC, 19.4% (inactive); in the assay on NCI-H460 lung it was 3.35% (active); with HOP-92 NSCLC it was 66.1% (inactive). For the same molecule, the growth in the assay with NCI-H522 lung is 24.1% (inactive); with A549/ATCC NSCLC, 21.3% (inactive); with 786-0 renal, 31.3% (inactive); in the assay on COLO 205 colon, -7.69% (active).
Regarding `CCCCOCCOP(=O)(OCCOCCCC)OCCOCCCC`, the growth in the assay with NCI-H23 lung was 101% (inactive); in the assay with NCI-H226 lung, 90.6% (inactive); in the assay on NCI-H322M lung, 120% (inactive); with HOP-62 NSCLC, 91.6% (inactive); in the assay with NCI-H460 lung it was 99.3% (inactive); in the assay with HOP-92 NSCLC it was 111% (inactive). Besides, the figures for the growth in the assay on NCI-H522 lung, with 786-0 renal and with COLO 205 colon were 100% (inactive), 110% (inactive) and 105% (inactive), respectively.
For the molecule `O=C(NC(Cl)=C(Cl)Cl)P(=O)(c1ccccc1)c1ccccc1`, the growth is 105% (inactive) in the assay with NCI-H23 lung; 101% (inactive) in the assay with NCI-H226 lung; 108% (inactive) with NCI-H322M lung; 104% (inactive) in the assay on HOP-62 NSCLC; 114% (inactive) in the assay with NCI-H460 lung; 97.4% (inactive) in the assay with HOP-92 NSCLC. Besides, the growth is 101% (inactive) in the assay with A549/ATCC NSCLC, 101% (inactive) in the assay on 786-0 renal and 118% (inactive) in the assay with COLO 205 colon.
On to `C/C(=C\c1ccn(-c2ccc(N)cc2F)n1)[C@@H]1C[C@@H]2O[C@]2(C)CCC[C@H](C)[C@H](O)[C@@H](C)C(=O)C(C)(C)[C@@H](O)CC(=O)O1`, for which the growth is 25.2% (inactive) with NCI-H23 lung; 35.6% (inactive) in the assay with NCI-H226 lung; 15.5% (inactive) in the assay with NCI-H322M lung; 36.4% (inactive) in the assay with HOP-62 NSCLC; 11% (inactive) in the assay on NCI-H460 lung; 49% (inactive) in the assay on HOP-92 NSCLC. Also, the growth was 22.5% (inactive) with A549/ATCC NSCLC, 18.1% (inactive) with 786-0 renal and -5.18% (active) in the assay with COLO 205 colon.
As to `CCOC(=O)C1C(C=C(C)C)C1(C)C` (centres undefined), the growth is 101% (inactive) in the assay on NCI-H23 lung; 107% (inactive) in the assay with NCI-H226 lung; 140% (inactive) with NCI-H322M lung; 98.7% (inactive) in the assay on HOP-62 NSCLC; 103% (inactive) with NCI-H460 lung; 84.6% (inactive) with HOP-92 NSCLC. In addition, the growth in the assay on A549/ATCC NSCLC is 98.9% (inactive); in the assay with 786-0 renal, 105% (inactive); in the assay on COLO 205 colon, 109% (inactive).
Consider `CCCC[C@H]1C(=O)O[C@H](C)[C@H](NC(=O)c2cccc(NC=O)c2O)C(=O)O[C@@H](C)[C@@H]1OC(=O)CC(C)C`, for which the growth is 42% (inactive) in the assay on NCI-H23 lung; 44.1% (inactive) in the assay with NCI-H226 lung; 66.3% (inactive) in the assay on NCI-H322M lung; 48.4% (inactive) with HOP-62 NSCLC; 19.9% (inactive) in the assay with NCI-H460 lung; 32.9% (inactive) in the assay on HOP-92 NSCLC. Moreover, the results for the growth in the assay with A549/ATCC NSCLC, in the assay with 786-0 renal and with COLO 205 colon were 11.5% (inactive), 44.8% (inactive) and 42.2% (inactive), respectively.
Regarding `C=CC[PH+](c1ccccc1)c1ccccc1.C=CC[PH+](c1ccccc1)c1ccccc1.[Pt+2].[S-]c1nc2ccccc2[nH]1.[S-]c1nc2ccccc2[nH]1`, the growth is -12.4% (active) in the assay on NCI-H23 lung; -20.6% (active) in the assay on NCI-H226 lung; 6.44% (active) with NCI-H322M lung; -0.445% (active) in the assay with HOP-62 NSCLC; -6.83% (active) with NCI-H460 lung; -44.3% (active) with HOP-92 NSCLC. The growth was -44.2% (active) in the assay on NCI-H522 lung, -3.29% (active) with A549/ATCC NSCLC, -4.36% (active) in the assay with 786-0 renal and -36.7% (active) with COLO 205 colon.
`CCCCCCCCCCCCCCCC[N+](C)(C)Cc1ccccc1`: the growth in the assay with NCI-H23 lung was 9.06% (active) and -49.4% (active); with NCI-H226 lung, 21.5% (inactive) and -6.4% (active); in the assay on NCI-H322M lung, 63.3% (inactive) and 33.8% (inactive); in the assay on HOP-62 NSCLC, 17.9% (inactive) and -86.3% (active); with NCI-H460 lung, 15.7% (inactive) and -100% (active); in the assay with HOP-92 NSCLC it was -39.2% (active) and -55.5% (active). Besides, the growth in the assay with NCI-H522 lung is 4.46% (active) and -58.2% (active); with 786-0 renal, 11% (inactive) and -94.1% (active).
Turning to `O=C(NCCCN1CC1)Nc1cccc2ccccc12`, the growth was 104% (inactive) and 92.7% (inactive) with NCI-H23 lung; 102% (inactive) and 92.4% (inactive) in the assay with NCI-H226 lung; 116% (inactive) and 102% (inactive) in the assay with NCI-H322M lung; 48.9% (inactive) and 87.9% (inactive) in the assay on HOP-62 NSCLC; 109% (inactive) and 91% (inactive) in the assay with NCI-H460 lung; 90.5% (inactive) in the assay with HOP-92 NSCLC. In addition, the growth in the assay on A549/ATCC NSCLC was 97.3% (inactive) and 91.6% (inactive); with 786-0 renal, 108% (inactive) and 103% (inactive); in the assay on COLO 205 colon it was 106% (inactive) and 103% (inactive).
On to `COc1ccc(N)cc1N`, for which the growth in the assay on NCI-H23 lung is 96.8% (inactive); in the assay with NCI-H226 lung, 103% (inactive); in the assay with NCI-H322M lung, 96.1% (inactive); in the assay on HOP-62 NSCLC, 95.5% (inactive); in the assay with NCI-H460 lung, 107% (inactive); in the assay with HOP-92 NSCLC, 85.7% (inactive). Moreover, the growth in the assay on A549/ATCC NSCLC is 118% (inactive); in the assay with 786-0 renal it was 102% (inactive); with COLO 205 colon, 121% (inactive).
Take `CC[CH2][Sn]([Cl])([Cl])[CH2]CC.Oc1ccccc1C=NCCN=Cc1ccccc1O`: the growth in the assay on NCI-H23 lung is 56.4% (inactive) and 34.2% (inactive); in the assay with NCI-H226 lung, 11% (inactive) and 17.4% (inactive); in the assay with NCI-H322M lung it was 105% (inactive) and 92.4% (inactive); in the assay on HOP-62 NSCLC, 103% (inactive) and 83.8% (inactive); in the assay with NCI-H460 lung, 110% (inactive) and 90.5% (inactive); with HOP-92 NSCLC it was 40% (inactive) and 29.2% (inactive). In addition, the growth in the assay on A549/ATCC NSCLC is 103% (inactive) and 92.3% (inactive); with 786-0 renal it was 65.2% (inactive) and 59.1% (inactive); in the assay with COLO 205 colon, 50.6% (inactive) and -12.1% (active).
For the molecule `CC[C@H](C)[C@H](NC(=O)[C@H]1CCCCN1C)C(=O)N(C)[C@H](C[C@@H](OC(C)=O)c1nc(C(=O)N[C@@H](Cc2ccccc2)C[C@H](C)C(=O)O)cs1)C(C)C`, the growth in the assay with NCI-H23 lung is 25.9% (inactive); with NCI-H226 lung, 11.6% (inactive); in the assay with NCI-H322M lung it was 51.5% (inactive); with HOP-62 NSCLC, 12.2% (inactive); in the assay with NCI-H460 lung it was 11% (inactive); with HOP-92 NSCLC it was 14.8% (inactive). Also, the growth was -47.1% (active) in the assay on NCI-H522 lung, 10.2% (inactive) with A549/ATCC NSCLC, 15.6% (inactive) in the assay with 786-0 renal and -80.3% (active) in the assay on COLO 205 colon.
As for `CCC1CCC(=O)O1` (centres undefined), the growth is 110% (inactive) and 111% (inactive) with NCI-H23 lung; 97.4% (inactive) and 110% (inactive) with NCI-H226 lung; 102% (inactive) and 104% (inactive) with NCI-H322M lung; 96.9% (inactive) and 115% (inactive) in the assay with HOP-62 NSCLC; 103% (inactive) and 110% (inactive) with NCI-H460 lung; 123% (inactive) with HOP-92 NSCLC. Also, the growth with A549/ATCC NSCLC is 112% (inactive) and 105% (inactive); with 786-0 renal, 98.1% (inactive) and 107% (inactive); in the assay on COLO 205 colon, 104% (inactive) and 125% (inactive).
